Experimental data: PubChem BioAssay
For some assays here: Measured potencies and affinities stand elsewhere. Active and inactive are the calls of the source. Unless noted, the rule behind the calls is not given here.

Columns and labels:
[1] = antimalarial activity against Dd2 strain (AID 2302;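 active = growth inhibition above 50% at the single 2 µM test dose, taken to imply half-maximal potency below 2 µM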;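 note: 0% = DMSO untreated growth and 100% = chloroquine plus artemisinin killed control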); conditions: P. falciparum Dd2 in RBCs, LDH growth readout, 72 h; at 2 µM; stronger effect = higher value
[2] = human hepatoma cell viability loss – ATP luminescence, cytotoxicity control for P. falciparum antimalarial project, primary screen (AID 2303;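 active = inhibition above 50%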;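 note: 0% = DMSO wells and 100% = digitonin-killed cells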); conditions: HepG2 viability, 24-48 h, at 10 µM, stronger effect = higher value
[3] = target: L-lactate dehydrogenase (Plasmodium falciparum (isolate CDC / Honduras)) (UniProt Q27743); assay: PfLDH activity inhibition – cell lysate, 3D7 strain, counter-screen for P. falciparum growth inhibition project (AID 2304);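 note: 0% = vehicle and 100% = reference inhibitor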; conditions: P. falciparum 3D7 crude extract, LDH APAD/NBT absorbance; at 2 µM; stronger effect = higher value
[4] = inhibition of 3D7 malaria parasite growth – strain 3D7 (AID 2306);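 note: 0% = DMSO wells and 100% = chloroquine plus artemisinin control wells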; conditions: P. falciparum 3D7 erythrocytic growth, LDH absorbance, 72 h; at 2 µM; stronger effect = higher value
[5] = target: Calcium-dependent protein kinase 1 (Plasmodium falciparum (isolate 3D7)) (UniProt P62344); assay: PfCDPK1 kinase inhibitors, biochemical, TCAMS library (AID 1159585; cut-off not given, nearly all actives have IC50 up to about 0.98 µM;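 note: inhibitors leave more ATP so luminescence rises with inhibition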); conditions: recombinant PfCDPK1, Kinase-Glo ATP depletion luminescence
[6] = target: Plasmodium falciparum protein kinase 6 (PK6, PF3D7_1337100) (UniProt Q8IDW1); assay: PfPK6 kinase inhibitors, biochemical, TCAMS library (AID 1159586); conditions: recombinant PfPK6, Kinase-Glo ATP depletion luminescence
[7] = target: Protein kinase 7 (PK7), Plasmodium falciparum 3D7 (PF3D7_0213400) (UniProt Q7YTF7); assay: inhibition of Plasmodium PK7 catalytic activity – biochemical, TCAMS antimalarial set, Kinase-Glo luminescence (AID 1159587); conditions: recombinant PfPK7, Kinase-Glo ATP depletion luminescence
[8] = target: Calcium-dependent protein kinase 4 (Plasmodium falciparum (isolate 3D7)) (UniProt Q8IBS5); assay: PfCDPK4 kinase inhibitors, biochemical, TCAMS library (AID 1159588; cut-off not given, nearly all actives have IC50 up to about 0.91 µM); conditions: recombinant PfCDPK4, Kinase-Glo ATP depletion luminescence
Sequence of Calcium-dependent protein kinase 4 (Plasmodium falciparum (isolate 3D7)) (Q8IBS5 whole entry, looked up): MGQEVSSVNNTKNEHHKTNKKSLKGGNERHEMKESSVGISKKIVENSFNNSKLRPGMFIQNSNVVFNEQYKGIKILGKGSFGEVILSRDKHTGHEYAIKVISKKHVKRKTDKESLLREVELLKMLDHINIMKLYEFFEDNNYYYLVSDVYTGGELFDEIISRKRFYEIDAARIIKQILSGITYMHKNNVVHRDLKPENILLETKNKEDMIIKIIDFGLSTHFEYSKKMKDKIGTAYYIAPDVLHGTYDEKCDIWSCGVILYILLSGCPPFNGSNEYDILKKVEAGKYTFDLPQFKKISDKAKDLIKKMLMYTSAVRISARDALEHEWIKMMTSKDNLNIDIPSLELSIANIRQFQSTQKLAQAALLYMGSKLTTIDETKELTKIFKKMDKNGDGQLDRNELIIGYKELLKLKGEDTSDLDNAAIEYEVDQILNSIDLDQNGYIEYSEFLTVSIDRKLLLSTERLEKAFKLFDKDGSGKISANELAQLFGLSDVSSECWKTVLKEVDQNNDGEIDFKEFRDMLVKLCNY

Sequence of Calcium-dependent protein kinase 1 (Plasmodium falciparum (isolate 3D7)) (P62344 whole entry, looked up): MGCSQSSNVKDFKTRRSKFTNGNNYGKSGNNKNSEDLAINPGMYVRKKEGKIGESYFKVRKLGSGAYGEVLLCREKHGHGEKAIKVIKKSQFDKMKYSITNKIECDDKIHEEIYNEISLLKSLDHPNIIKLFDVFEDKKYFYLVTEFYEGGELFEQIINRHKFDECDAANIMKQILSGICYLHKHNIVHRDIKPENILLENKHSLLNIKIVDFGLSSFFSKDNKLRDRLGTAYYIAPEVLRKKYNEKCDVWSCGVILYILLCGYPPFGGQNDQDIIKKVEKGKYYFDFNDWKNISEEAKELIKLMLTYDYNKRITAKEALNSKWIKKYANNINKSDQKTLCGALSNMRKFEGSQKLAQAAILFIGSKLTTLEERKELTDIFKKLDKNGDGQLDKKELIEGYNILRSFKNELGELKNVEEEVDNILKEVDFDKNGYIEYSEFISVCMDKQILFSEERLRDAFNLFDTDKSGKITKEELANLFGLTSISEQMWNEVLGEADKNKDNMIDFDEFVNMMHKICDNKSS
Sequence of Protein kinase 7 (PK7), Plasmodium falciparum 3D7 (PF3D7_0213400) (Q7YTF7 1-343): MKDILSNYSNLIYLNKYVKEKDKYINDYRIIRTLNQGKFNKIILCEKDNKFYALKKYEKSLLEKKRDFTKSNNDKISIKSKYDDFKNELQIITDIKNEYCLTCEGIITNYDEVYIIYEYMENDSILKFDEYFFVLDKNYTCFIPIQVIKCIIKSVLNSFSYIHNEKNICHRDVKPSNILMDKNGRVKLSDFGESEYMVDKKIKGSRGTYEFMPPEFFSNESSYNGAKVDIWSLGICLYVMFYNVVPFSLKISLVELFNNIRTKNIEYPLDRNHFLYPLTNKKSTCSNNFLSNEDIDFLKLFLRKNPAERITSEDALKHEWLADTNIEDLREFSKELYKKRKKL
Sequence of L-lactate dehydrogenase (Plasmodium falciparum (isolate CDC / Honduras)) (Q27743 whole entry, looked up): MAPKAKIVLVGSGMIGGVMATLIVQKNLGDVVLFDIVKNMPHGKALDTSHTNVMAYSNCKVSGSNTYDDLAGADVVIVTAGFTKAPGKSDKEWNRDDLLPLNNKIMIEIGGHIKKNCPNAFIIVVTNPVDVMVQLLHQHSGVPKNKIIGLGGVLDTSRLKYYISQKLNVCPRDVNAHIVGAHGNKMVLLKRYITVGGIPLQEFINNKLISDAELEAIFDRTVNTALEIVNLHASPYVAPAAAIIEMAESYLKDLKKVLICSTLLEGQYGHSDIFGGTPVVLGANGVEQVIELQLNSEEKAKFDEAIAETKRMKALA
Sequence of Plasmodium falciparum protein kinase 6 (PK6, PF3D7_1337100) (Q8IDW1 1-305): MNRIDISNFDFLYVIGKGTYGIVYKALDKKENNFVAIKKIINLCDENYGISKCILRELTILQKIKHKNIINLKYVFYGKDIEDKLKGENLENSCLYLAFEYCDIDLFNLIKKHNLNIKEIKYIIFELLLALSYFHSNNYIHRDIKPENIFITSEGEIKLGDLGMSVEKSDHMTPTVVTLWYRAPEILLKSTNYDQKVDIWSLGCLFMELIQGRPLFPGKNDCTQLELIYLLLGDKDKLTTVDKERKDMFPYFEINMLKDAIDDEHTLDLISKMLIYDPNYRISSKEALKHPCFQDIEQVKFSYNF

COc1ccccc1/C=C/C(=O)NC1CCC(CCN2CCc3ccc(-c4cc(C)no4)cc3CC2)CC1 (configuration not stated)
active: growth inhibition [4] 95%
inactive: growth inhibition [1] 11% | inhibition [2] 47% | inhibition [3] 0% | outcome [5] | outcome [6] | outcome [7] | outcome [8]

Cc1ccc2c(NN=Cc3ccc(N(C)C)cc3)cc(C)nc2c1
active: growth inhibition [4] 99%
inactive: growth inhibition [1] 46% | inhibition [2] -9% | inhibition [3] 8% | outcome [5] | outcome [6] | outcome [7] | outcome [8]

CC1CN(c2ccc(NC(=O)c3ccsc3)cc2C(=O)N2CCN(Cc3ccc(C(C)(C)C)cc3)CC2)CC(C)O1 (configuration not stated)
inactive: inhibition [2] 12% | inhibition [3] 7% | outcome [5] | outcome [6] | outcome [7] | outcome [8]
active: growth inhibition [1] 80% | growth inhibition [4] 90%

Cc1ccc(CN2CCCN(Cc3cccc(NC(=O)c4cc5ccccc5s4)c3)CC2)cc1C
inactive: growth inhibition [1] 33% | inhibition [2] 44% | inhibition [3] -3% | outcome [5] | outcome [6] | outcome [7] | outcome [8]
active: growth inhibition [4] 92%
